KDM5B inh: inhibitors of human KDM5B histone demethylase; Q9UGL1; KDM5B demethylase, FDH-coupled NADH fluorescence (FDH is formaldehyde dehydrogenase); Potency, µM (doses to about 57.7 µM), most hits filed as inhibitors; 2.6% of 220,000 active; AID 1347165; active = well fitted inhibition curve with a large enough effect; note: 0% is about no effect; nearly all actives have a fitted effect of over 70% in size
Target sequence (Q9UGL1 whole entry, looked up): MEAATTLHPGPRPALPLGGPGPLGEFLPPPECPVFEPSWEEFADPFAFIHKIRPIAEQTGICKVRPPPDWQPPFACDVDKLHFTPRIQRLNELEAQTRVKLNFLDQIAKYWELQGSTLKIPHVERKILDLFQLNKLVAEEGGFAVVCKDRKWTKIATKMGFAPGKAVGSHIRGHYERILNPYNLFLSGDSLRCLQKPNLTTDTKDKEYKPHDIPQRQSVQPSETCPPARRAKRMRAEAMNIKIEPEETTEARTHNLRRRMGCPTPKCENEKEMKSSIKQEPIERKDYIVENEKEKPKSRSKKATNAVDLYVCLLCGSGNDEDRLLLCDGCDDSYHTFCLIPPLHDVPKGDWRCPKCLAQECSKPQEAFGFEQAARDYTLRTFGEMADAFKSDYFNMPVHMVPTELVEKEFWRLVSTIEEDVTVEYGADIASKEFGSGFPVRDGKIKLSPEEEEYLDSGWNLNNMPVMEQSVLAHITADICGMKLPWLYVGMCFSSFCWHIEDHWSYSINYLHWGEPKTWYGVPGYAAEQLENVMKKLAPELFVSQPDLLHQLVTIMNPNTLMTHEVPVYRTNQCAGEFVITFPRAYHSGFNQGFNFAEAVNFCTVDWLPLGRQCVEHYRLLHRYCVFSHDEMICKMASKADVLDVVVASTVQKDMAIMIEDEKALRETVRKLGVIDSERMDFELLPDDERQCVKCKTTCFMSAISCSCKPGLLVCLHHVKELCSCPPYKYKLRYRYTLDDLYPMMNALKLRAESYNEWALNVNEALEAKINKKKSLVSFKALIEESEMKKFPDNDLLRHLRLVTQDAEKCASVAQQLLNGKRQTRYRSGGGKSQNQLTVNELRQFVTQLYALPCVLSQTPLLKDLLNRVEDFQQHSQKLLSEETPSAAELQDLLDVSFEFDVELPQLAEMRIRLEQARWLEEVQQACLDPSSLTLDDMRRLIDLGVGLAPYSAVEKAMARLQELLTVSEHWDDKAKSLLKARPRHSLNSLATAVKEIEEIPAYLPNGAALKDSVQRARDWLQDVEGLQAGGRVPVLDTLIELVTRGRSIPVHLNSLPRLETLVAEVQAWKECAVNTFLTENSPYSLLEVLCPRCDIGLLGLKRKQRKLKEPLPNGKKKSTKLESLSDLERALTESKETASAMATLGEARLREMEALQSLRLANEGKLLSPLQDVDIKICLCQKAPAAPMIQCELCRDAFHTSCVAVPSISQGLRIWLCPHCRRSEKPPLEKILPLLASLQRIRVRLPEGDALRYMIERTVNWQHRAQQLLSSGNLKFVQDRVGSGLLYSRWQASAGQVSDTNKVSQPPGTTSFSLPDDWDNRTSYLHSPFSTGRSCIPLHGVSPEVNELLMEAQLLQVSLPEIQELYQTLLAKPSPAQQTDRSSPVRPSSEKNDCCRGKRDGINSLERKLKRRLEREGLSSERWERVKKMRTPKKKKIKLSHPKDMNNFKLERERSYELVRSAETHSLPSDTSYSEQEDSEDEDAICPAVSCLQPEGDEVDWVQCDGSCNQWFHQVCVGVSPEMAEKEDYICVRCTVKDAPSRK
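Compound dilutions met 200 nM (final) KDM5BΔAP for 10 min at room temperature before substrate addition. The substrate mix held 12.5 µM H3K4me3 with cofactors 25 µM α-ketoglutarate and 50 µM Fe²⁺. NADH signal gain over 30 min defined activity.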
* = called active by the depositor; i = inactive. Shown is part of a subset that was picked to be rich in hits. Potency is the fitted concentration of half-maximal effect.

SMILES	KDM5B inh
COc1cc(F)ccc1-c1cnc2n[nH]c(-c3ccc4c(c3)OCO4)c2n1	i
CCC(=O)N1CCCN(CCN(C)C)c2ccccc21	i
Cc1noc([C@@H](C)NC(=O)Nc2ccc(Cl)cc2)c1C(=O)O	40µM*
CCOC(=O)c1oc2cc(OC(=O)CC)ccc2c(=O)c1-c1nc2ccccc2s1	i
CCc1noc(-c2ccn3c(CNC(=O)c4ccoc4)nnc3c2)n1	28µM*
COCCn1ccc2c(C3=CCOCC3)nc(-c3cccc(C(N)=O)c3)cc21	32µM*
O=C(NCCc1ccccn1)c1cnc2c(c1)N([S+](=O)([O-])c1cccnc1)CCC2	i
CCc1nc2c(c(-c3ccc(OC)cc3)n1)CN(C(=O)c1ccccc1)CC2	i
O=S(=O)(NCC1(c2ccccc2)CC1)c1ccc(Cl)cc1	i
Fc1cccc(-c2nc3cc(Cl)ccc3o2)c1	i
O=C(Nc1ccc(C(F)(F)F)cc1)c1nn(C2CCS(=O)(=O)C2)c2c1CCCC2 (centres undefined)	i
Cc1ccc(OCC(=O)NNC(=S)NC(=O)COc2ccccc2)cc1	i
COc1ccc(-c2nc(C3CC3)nc3c2CCN(Cc2cccn2C)CC3)cc1	50µM*
CNc1ncc(CN(C)C(=O)c2cc(S(N)(=O)=O)ccc2F)cn1	22µM*
Cc1noc(-c2ccccc2Cl)c1C(=O)NC(C)c1ccccc1 (centres undefined)	i
COc1ccccc1C(=O)NCC1Cn2cccc2C(=O)N1C (centres undefined)	i
O=C(NCC(c1cccnc1)N1CCN(Cc2ccccc2)CC1)C(=O)Nc1cccc(F)c1 (centres undefined)	i
COc1ccc(CC(=O)NC(C)C(=O)N2CCN(c3ccccn3)CC2)cc1 (centres undefined)	32µM*
O=C(NC1CCCCCCCCCCC1)c1ccncc1	i
Cc1noc2c(NC(C)C)cc(-c3ccsc3)nc12	i
CCCOc1cccc(C(=O)Nc2nonc2CC)c1	i
CNC(=O)c1cc2cc(-c3c(C)noc3C)nc(-c3cnn(C)c3)c2o1	i
COc1ccc(C(=O)N/C(=C\c2ccc(-c3cccc(Cl)c3)o2)C(=O)NC(C)(C)C)cc1	i
O=C(CNC(=O)C1CC1)NC(c1ccccc1)c1cc2ccccc2o1 (centres undefined)	i
COc1ccc2c(c1)CCCN2C(=O)c1cc2ccc(F)cc2nc1C	i
SMILES	KDM5B inh
Cn1c(=O)c2ccnn2c2ccc(C(=O)NCC3CCN(Cc4ccccc4F)CC3)cc21	32µM*
CC(=O)c1ccc(OCc2ccccc2C)cc1	i
CC(C)n1nc(C(=O)Nc2cccc(S(=O)(=O)NC3=NCCC3)c2)c2ccccc2c1=O	i
O=C(Nc1cccc2ncccc12)c1ccc2ccccc2c1	i
Cc1ccc(-c2ncc(C(=O)N(C)Cc3nc(CC(C)C)no3)c(=O)[nH]2)cc1	i
O=C(c1cncs1)N1CCc2c(cc(-c3cccc(F)c3)c(=O)n2CCN2CCCCC2)C1	28µM*
Cc1nccc(-c2ccccc2)c1C(=O)N1CCCC[C@H](N(C)C)C1	i
COc1ccc(N2CCN(c3nc(C(=O)NCc4ccccc4C)cs3)CC2)cc1	i
CCc1ncc(-c2c(-c3ccccc3)ncn2CCCOc2cccnc2)cn1	i
COCCCNc1nc2c(S(=O)(=O)c3ccc(C)cc3)nnn2c2ccccc12	79µM*
Cc1ccc(NC(=O)N2CCc3c(c4ccccc4n3C)C2)cc1	22µM*
Nc1nc(N2CCCCC2)nc2c1C(C(=O)Nc1ccc(Cl)cc1)CC(=O)N2 (centres undefined)	i
Cc1nc2scc(C)n2c1/C=C/c1cc(C(=O)O)c2ccccc2n1	i
O=C(C1CC1)N(Cc1ccc2c(c1)CN(S(=O)(=O)c1ccc(F)cc1)CCO2)c1ccccc1	i
COCCn1cnc2c1c(=O)n(CC(=O)Nc1ccccc1)c(=O)n2Cc1ccccc1	i
COc1cccc(CN2CCC3(CC2)COc2ccccc2C(=O)N3)c1	i
CCOc1ccc(CNC(=O)c2ncoc2-c2cccc(Cl)c2)cc1OC	i
O=C(CCn1c(=O)c2sccc2n(CC(=O)Nc2ccccc2)c1=O)Nc1ccc(F)cc1	i
COc1ccccc1NC(=O)CC1Sc2ccccc2NC1=O (centres undefined)	i
CC(C)N1CCC2(CC1)CN(C(=O)c1ccccn1)Cc1ccccc1O2	i
N=C(N)COc1ccc(Cl)cc1	i
COc1ccc(Br)c(C(=O)Oc2cc(Cl)ccc2Cl)c1	i
Cc1ccc(NC(=O)c2ccc3c(c2)NC(=O)CS3)cc1	i
O=C(c1n[nH]c2c1CCCC2)N1CCc2c(nc3cc[nH]n3c2=O)C1	28µM*
O=C(CNc1cccc(S(=O)(=O)N2CCCCC2)c1)Nc1ccc(N2CCCC2)cc1	i

Screens as filed in PubChem.
